The values that follow are results of earlier work, collected in PubChem BioAssay AID977611.

The series in a line: PubChem AID 977611. As to conditions: PDB protein-ligand complexes, literature Kd.

Among all 3,900 compounds or so, about 3,900 (100%) were called active. No cut-off is given here; in the data, nearly all actives have Kd up to about 4200 µM. So high a share suggests a set chosen from earlier hits. The list shows a part of the results. *1 amine or outer side, *2 acyl side, *3 side chain or, on linkers, in order; H or OH if unused. Where a SMILES comes first, the peptide text is derived from it. Square brackets hold non-standard residues; d marks the D form. Peptide text beside a SMILES is read from it. [ ]: non-standard residue; d: D form. X1 = O=C([C@H](Cc1ccc(O[P+](O)(O)O)cc1)N[*:1])[*:2]; Thr(P(OH)3+) = C[C@@H](O[P+](O)(O)O)[C@H](N)C(=O)O; Lys(Me3) = C[N+](C)(C)CCCC[C@H](N)C(=O)O; Orn(CH(NH2)2) = NC(N)NCCC[C@H](N)C(=O)O; ΔPro = O=C(O)[C@@H]1C=CCN1

Broadly, the Kd is a measure of binding affinity in units of concentration. Consider `C[C@H](N)C(=O)N[C@@H](CCCNC(N)N)C(=O)N[C@H](C(=O)N[C@@H](CCCC[N+](C)(C)C)C(=O)N[C@@H](CCC(N)=O)C(=O)N[C@H](C(=O)N[C@@H](C)C(=O)N[C@@H](CCCNC(N)N)C(=O)N[C@@H](CCCCN)C(=O)N[C@@H](CO)C(=O)N[C@H](C=O)[C@@H](C)O)[C@@H](C)O)[C@@H](C)O`, for which, for the setting “protein: Inhibitor of growth protein 4( ING4) PHD domain, PDB entry 2pnx”, the Kd was 7.9 µM (active).

As to `C[C@H](NC(=O)[C@@H](NC(=O)[C@H](CCC(N)=O)NC(=O)[C@@H](N)CCCCN)[C@@H](C)O)C(=O)N[C@@H](CCCNC(N)N)C(=O)N[C@@H](CCCC[N+](C)(C)C)C(=O)N[C@@H](CO)C(=O)O` (H-KQTA[Orn(CH(NH2)2)][Lys(Me3)]S-OH), the Kd (protein: Chromo domain-containing protein 1, Chp1, PDB entry 3g7l) was 0.19 µM (active).

Consider `N[C@H]1[C@H](O[C@H]2[C@H](O)[C@@H](N)[C@H](O[C@H]3[C@H](O)[C@@H](N)[C@H](O[C@H]4[C@H](O)[C@@H](N)[C@H](O[C@H]5[C@H](O)[C@@H](N)C(=O)O[C@@H]5CO)O[C@@H]4CO)O[C@@H]3CO)O[C@@H]2CO)O[C@H](CO)[C@@H](O)[C@@H]1O`, for which the dissociation constant (Kd) (protein: Ostrinia furnacalis Group I chitinase catalytic domain, PDB entry 3wqw) is 5.9 µM (active).

`N[C@@H]1[C@@H](O)[C@H](O[C@@H]2O[C@H](CO)[C@@H](O[C@@H]3O[C@H](CO)[C@@H](O[C@@H]4O[C@H](CO)[C@@H](O[C@@H]5O[C@H](CO)[C@@H](O)[C@H](O)[C@H]5N)[C@H](O)[C@H]4N)[C@H](O)[C@H]3N)[C@H](O)[C@H]2N)[C@@H](CO)O[C@H]1O`: the Kd (protein: Ostrinia furnacalis Group I chitinase catalytic domain, PDB entry 3wqv) was 6.2 µM (active).

For H-ATFYVA-OH, for the setting “protein: protease, tethered dimer, PDB entry 4eqj”, the equilibrium dissociation constant (Kd) is 2.52 µM (active).

As to H-AQTFYVDG-OH, the Kd (protein: HIV-1 protease, PDB entry 2nxm) is 6.4 µM (active).

As to H-AEVFYVDGA-OH, under “protein: HIV-1 protease, PDB entry 2nxl”, the dissociation constant (Kd) was 0.54 µM (active).

Regarding H-AETFYVD-OH, the Kd (protein: protease, tethered dimer, PDB entry 4ep2) was 4.43 µM (active).

Regarding `CC[C@H](C)[C@H](NC(=O)[C@H](CCC(=O)O)NC(=O)[C@H](CCC(=O)O)NC(=O)[C@H](Cc1ccccc1)NC(=O)[C@H](CC(=O)O)NC(=O)CN)C(=O)N1CC=C[C@H]1C(=O)NCC(=O)N[C@@H](CCC(=O)O)C(=O)N[C@@H](Cc1ccc(O)cc1)C(=O)N[C@@H](C)C(=O)O` (H-GDFEEI[ΔPro]GEYA-OH), the Kd (protein: thrombin alpha, PDB entry 1a3e) was 0.0035 µM (active).

Regarding `CC(C)[C@H](NC(=O)[C@H](Cc1ccc(O)cc1)NC(=O)[C@H](CC(N)=O)NC(=O)CN)C(=O)N[C@H](C(=O)N[C@H](C(=O)N[C@@H](Cc1ccc(O[P+](O)(O)O)cc1)C(=O)N[C@@H](C)C(=O)O)[C@@H](C)O)C(C)C` (H-GNYVVT[X1]A-OH), the Kd (protein: phosphotyrosine (pTyr) scaffold Fab, PDB entry 4jfx) was 0.36 µM (active).

As for `COc1cc2c(c(OC)c1OC)C1=CCC(=O)C(=O)C=C1[C@@H](NC(C)=O)CC2`, the Kd (protein: Bromodomain-containing protein 4, BRD4(1), PDB entry 4lys) is 46 µM (active).

In the case of `COc1cc(/C=C/CO)ccc1O`, for the setting “protein: Coniferyl alcohol 9-O-methyltransferase, PDB entry 4e70”, the Kd is 5.26 µM (active).

For `CC(C)[C@H](NC(=O)[C@H](Cc1ccc(O)cc1)NC(=O)[C@H](CC(N)=O)NC(=O)CNC(=O)[C@@H](N)CCCCN)C(=O)N[C@H](C(=O)N[C@H](C(=O)N[C@@H](CO[P+](O)(O)O)C(=O)O)[C@@H](C)O)C(C)C`, the equilibrium dissociation constant (Kd) (protein: phosphoserine/threonine (pSTAb) scaffold Fab, PDB entry 4jg0) was 0.172 µM (active).

On to `CC(C)[C@H](NC(=O)[C@H](Cc1ccc(O)cc1)NC(=O)[C@H](CC(N)=O)NC(=O)CNC(=O)[C@@H](N)CCCCN)C(=O)N[C@H](C(=O)N[C@H](C(=O)N[C@@H](CO[P+](O)(O)O)C(=O)N[C@@H](Cc1cnc[nH]1)C(=O)O)[C@@H](C)O)C(C)C`, for which, under “protein: phosphoserine (pSAb) scaffold Fab, PDB entry 4jfz”, the Kd was 0.071 µM (active).

Consider `CC(C)[C@H](NC(=O)[C@H](Cc1ccc(O)cc1)NC(=O)[C@H](CC(N)=O)NC(=O)CNC(=O)[C@@H](N)CCCCN)C(=O)N[C@H](C(=O)N[C@H](C(=O)N[C@H](C(=O)N[C@@H](Cc1cnc[nH]1)C(=O)O)[C@@H](C)O[P+](O)(O)O)[C@@H](C)O)C(C)C` (H-KGNYVVT[Thr(P(OH)3+)]H-OH), for which the Kd (protein: phosphoserine/threonine (pSTAb) scaffold Fab, PDB entry 4jg1) is 0.232 µM (active).

For `C[C@@H]1O[C@@H](Oc2c(-c3ccc(O)c(O)c3)oc3cc(O)cc(O)c3c2=O)[C@H](O)[C@H](O)[C@H]1O`, the equilibrium dissociation constant (Kd) (protein: Ribosomal protein S6 kinase alpha-3, PDB entry 4gue) was 5.8 µM (active).

As for `CC1=CC(N)c2ccccc2N1CCCCCCCCCCN1c2ccccc2C(N)=CC1C` (centres undefined), the Kd (protein: Putative regulatory protein, PDB entry 3vw0) is 21.2 µM (active).

`Cc1cc(=N)c2ccccc2n1CCCCCCCCCCN1c2ccccc2C(N)=CC1C` (centres undefined): the Kd (protein: Chitinase A(W275G mutant), PDB entry 3art) is 37 µM (active).

Turning to `Cc1cc(=N)c2ccccc2n1CCCCCCCC/C=C/N1c2ccccc2C(N)=CC1C` (centres undefined), the Kd (protein: Chitinase A, PDB entry 3arp) is 0.07 µM (active).
